The values that follow come from PubChem BioAssay (NCI).

The panel holds about 79,000 compounds, 15% with a hit somewhere; the sample as a whole holds those more often. Values without a mark were called inactive. Calls of active or inactive are those of the source. Cut-off read from the data, not from the text of the source: active = growth inhibition above about 70%; inactive = the rest.

Experiment [1] can be described thus: NCI Yeast Anticancer Drug Screen. Data for the rad50 strain (AID 155).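 Note: 0% = growth of vehicle-only cultures of the same strain.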 Conditions: S. cerevisiae rad50 strain growth inhibition, hits give high values. In outline:
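Inhibition values express reduced yeast growth in compound-treated cultures relative to vehicle-treated controls.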

Experiment [2] in a line: NCI Yeast Anticancer Drug Screen. Data for the mec2-1 strain (AID 157). Conditions: S. cerevisiae mec2-1 strain, hits give high values. In outline:
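Cells of the genetically defined mec2-1 yeast strain are incubated with test compound. Inhibition of growth is calculated against vehicle-treated controls.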

The nature of experiment [3]: NCI Yeast Anticancer Drug Screen. Data for the sgs1 mgt1 strain (AID 161).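 Note: 0% = growth of cultures given vehicle only.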 Conditions: S. cerevisiae sgs1 mgt1 strain, hits give high values. The method, boiled down:
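Test agents were incubated with a DNA-repair-mutant yeast strain. Growth was then read and compared against vehicle-treated controls.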

Experiment [4] in a line: NCI Yeast Anticancer Drug Screen. Data for the cln2 rad14 strain (AID 165).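 Note: 0% = growth equal to vehicle treated cultures.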 Conditions: S. cerevisiae cln2 rad14 strain, hits give high values. The method, boiled down: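 The screen exposed genetically defined yeast (cln2 rad14) to test compounds and scored growth inhibition relative to vehicle-treated controls.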
Experiment [5] is described as follows: NCI Yeast Anticancer Drug Screen. Data for the bub3 strain (AID 167). The following applies: S. cerevisiae bub3 mutant strain, hits give high values. The method, boiled down:
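Steps: expose the mutant yeast strain to compound; grow alongside vehicle-treated cultures; measure growth; express inhibition against the vehicle cultures.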

Experiment [6] is described as follows: NCI Yeast Anticancer Drug Screen. Data for the mlh1 rad18 strain (AID 175). The following applies: S. cerevisiae mlh1 rad18 strain growth inhibition, hits give high values. In outline: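 Compound-treated yeast growth, normalised to vehicle controls. Strain bears defined DNA repair mutations.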
[7] abbreviates: at 5.0 µM (retest, dose inferred, filed as 0.5).
Setting [8] is: at 50.0 µM (retest, dose inferred, filed as 5.0).

Turning to `Clc1ccc(CSc2ncnc3c2ncn3C2CCCCO2)cc1` (configuration not stated), the growth inhibition in experiment [1] (setting [7]) was -5%; in experiment [1] (setting [8]), 97% (active); in experiment [1] (at 50.0 µM), 97.5% (active); in experiment [2] (setting [7]) it was -7%; in experiment [2] (setting [8]), 96% (active); in experiment [2] (at 50.0 µM), 97.5% (active). Moreover, the growth inhibition in experiment [3] (setting [7]) was 15%; in experiment [3] (setting [8]) it was 92% (active); in experiment [3] (at 50.0 µM) it was 97.5% (active); in experiment [4] (setting [7]) it was -20%; in experiment [4] (setting [8]), 88% (active); in experiment [4] (at 50.0 µM), 94.3% (active). Also, the growth inhibition in experiment [5] (setting [7]) was -15%; in experiment [5] (setting [8]), 78% (active); in experiment [5] (at 50.0 µM), 95.8% (active); in experiment [6] (setting [7]) it was 3%; in experiment [6] (setting [8]), 96% (active); in experiment [6] (at 50.0 µM) it was 97% (active).
For `CN(CCC(=O)/C(=C\c1ccc(Cl)cc1)c1ccccc1)Cc1ccccc1`, the growth inhibition was 98% (active) in experiment [1] (setting [7]); 98% (active) in experiment [1] (setting [8]); 62.9% in experiment [1] (at 50.0 µM); 100% (active) in experiment [2] (setting [7]); 99% (active) in experiment [2] (setting [8]); 99% (active) in experiment [2] (at 50.0 µM). Further, the growth inhibition in experiment [3] (setting [7]) was 99% (active); in experiment [3] (setting [8]), 99% (active); in experiment [3] (at 50.0 µM), 98.2% (active); in experiment [4] (setting [7]), 98% (active); in experiment [4] (setting [8]), 98% (active); in experiment [4] (at 50.0 µM), 98.5% (active). For the same molecule, the growth inhibition in experiment [5] (setting [7]) was 97% (active); in experiment [5] (setting [8]) it was 99% (active); in experiment [5] (at 50.0 µM) it was 97.6% (active); in experiment [6] (setting [7]) it was 99% (active); in experiment [6] (setting [8]), 99% (active); in experiment [6] (at 50.0 µM) it was 98.5% (active).
For `COc1ccccc1NC(=O)Oc1ccc(C(C)(CCC(=O)O)c2ccc(OC(=O)Nc3ccccc3OC)cc2)cc1`, the growth inhibition in experiment [1] (setting [7]) is -2%; in experiment [1] (setting [8]) it was 13%; in experiment [1] (at 50.0 µM) it was -9.65%; in experiment [2] (setting [7]), 8%; in experiment [2] (setting [8]) it was 25%; in experiment [2] (at 50.0 µM), -1.8%. For the same molecule, the growth inhibition in experiment [3] (setting [7]) is -31%; in experiment [3] (setting [8]), -7%; in experiment [3] (at 50.0 µM) it was 11.7%; in experiment [4] (setting [7]) it was 2%; in experiment [4] (setting [8]), -20%; in experiment [4] (at 50.0 µM), 39.8%. Moreover, the growth inhibition in experiment [5] (setting [7]) is 0%; in experiment [5] (setting [8]), 15%; in experiment [5] (at 50.0 µM), 8.05%; in experiment [6] (setting [7]), -26%; in experiment [6] (setting [8]), -45%; in experiment [6] (at 50.0 µM) it was -24.6%.
With `Cc1ccc(OC/C=C/c2cccc(C#N)c2)cc1`, the growth inhibition was -3% in experiment [1] (setting [7]); 2% in experiment [1] (setting [8]); -0.45% in experiment [1] (at 50.0 µM); 3% in experiment [2] (setting [7]); -2% in experiment [2] (setting [8]); 11.2% in experiment [2] (at 50.0 µM). Also, the growth inhibition in experiment [3] (setting [7]) is 0%; in experiment [3] (setting [8]), 18%; in experiment [3] (at 50.0 µM), -2.05%; in experiment [4] (setting [7]), -6%; in experiment [4] (setting [8]), -11%; in experiment [4] (at 50.0 µM), 44%. Besides, the growth inhibition in experiment [5] (setting [7]) is 0%; in experiment [5] (setting [8]), 12%; in experiment [5] (at 50.0 µM) it was -0.9%; in experiment [6] (setting [7]), -5%; in experiment [6] (setting [8]), -1%; in experiment [6] (at 50.0 µM), 43.5%.
`O=[N+]([O-])c1ccc(/C=N\OCc2cscn2)cc1`: the growth inhibition is 3% in experiment [1] (setting [7]); 46% in experiment [1] (setting [8]); 76.7% (active) in experiment [1] (at 50.0 µM); -11% in experiment [2] (setting [7]); 74% (active) in experiment [2] (setting [8]); 55.5% in experiment [2] (at 50.0 µM). Moreover, the growth inhibition is -10% in experiment [3] (setting [7]); 73% (active) in experiment [3] (setting [8]); 62.4% in experiment [3] (at 50.0 µM); 0% in experiment [4] (setting [7]); 31% in experiment [4] (setting [8]); -13.4% in experiment [4] (at 50.0 µM). In addition, the growth inhibition in experiment [5] (setting [7]) was -6%; in experiment [5] (setting [8]) it was 88% (active); in experiment [5] (at 50.0 µM) it was -19.4%; in experiment [6] (setting [7]), 11%; in experiment [6] (setting [8]), 79% (active); in experiment [6] (at 50.0 µM) it was 71% (active).
In the case of `CC(=O)Oc1cc(Cl)ccc1Cc1ccc(Cl)cc1OC(C)=O`, the growth inhibition in experiment [1] (setting [7]) was 0%; in experiment [1] (setting [8]) it was 87% (active); in experiment [1] (at 50.0 µM) it was 94.5% (active); in experiment [2] (setting [7]), 1%; in experiment [2] (setting [8]) it was 78% (active); in experiment [2] (at 50.0 µM), 91.4% (active). Besides, the growth inhibition in experiment [3] (setting [7]) is 0%; in experiment [3] (setting [8]) it was 76% (active); in experiment [3] (at 50.0 µM), 85.1% (active); in experiment [4] (setting [7]), 2%; in experiment [4] (setting [8]), 89% (active); in experiment [4] (at 50.0 µM), 90.7% (active). Also, the growth inhibition in experiment [5] (setting [7]) is 2%; in experiment [5] (setting [8]), 83% (active); in experiment [5] (at 50.0 µM) it was 94.8% (active); in experiment [6] (setting [7]), 1%; in experiment [6] (setting [8]), 90% (active); in experiment [6] (at 50.0 µM), 94.7% (active).
As to `O=CC(O)C(O)C(O)C(O)C(=O)NCCCCCCCCCCCCNC(=O)C(O)C(O)C(O)C(O)C=O` (configuration not stated), the growth inhibition in experiment [1] (setting [7]) is 19%; in experiment [1] (setting [8]) it was 22%; in experiment [1] (at 50.0 µM), 16.4%; in experiment [2] (setting [7]), 20%; in experiment [2] (setting [8]) it was 27%; in experiment [2] (at 50.0 µM), 12.2%. Also, the growth inhibition in experiment [3] (setting [7]) is -20%; in experiment [3] (setting [8]) it was -28%; in experiment [3] (at 50.0 µM), 21.9%; in experiment [4] (setting [7]), -2%; in experiment [4] (setting [8]), 18%; in experiment [4] (at 50.0 µM) it was 25.2%. Also, the growth inhibition is -4% in experiment [5] (setting [7]); 10% in experiment [5] (setting [8]); -6.7% in experiment [5] (at 50.0 µM); 20% in experiment [6] (setting [7]); 23% in experiment [6] (setting [8]); -20.6% in experiment [6] (at 50.0 µM).
Take `O=C1C=CCCCC1(c1ccccc1)c1ccccc1`: the growth inhibition in experiment [1] (setting [7]) was 2%; in experiment [1] (setting [8]), 8%; in experiment [1] (at 50.0 µM) it was 77.5% (active); in experiment [2] (setting [7]) it was 0%; in experiment [2] (setting [8]) it was 14%; in experiment [2] (at 50.0 µM), 70.3% (active). The growth inhibition was 5% in experiment [3] (setting [7]); 15% in experiment [3] (setting [8]); 85.4% (active) in experiment [3] (at 50.0 µM); 9% in experiment [4] (setting [7]); 4% in experiment [4] (setting [8]); 19.9% in experiment [4] (at 50.0 µM). For the same molecule, the growth inhibition in experiment [5] (setting [7]) is -3%; in experiment [5] (setting [8]) it was -6%; in experiment [5] (at 50.0 µM), 52.2%; in experiment [6] (setting [7]), -3%; in experiment [6] (setting [8]), 12%; in experiment [6] (at 50.0 µM), 73.6% (active).
As for `COC(=O)CNC(=O)C(F)(F)F`, the growth inhibition in experiment [1] (setting [7]) was -160%; in experiment [1] (setting [8]), -152%; in experiment [1] (at 50.0 µM), 81.8% (active); in experiment [2] (setting [7]) it was -47%; in experiment [2] (setting [8]) it was -49%; in experiment [2] (at 50.0 µM) it was 68.1%. The growth inhibition in experiment [3] (setting [7]) is -61%; in experiment [3] (setting [8]) it was -58%; in experiment [3] (at 50.0 µM), 71.7% (active); in experiment [4] (setting [7]), -61%; in experiment [4] (setting [8]), -66%; in experiment [4] (at 50.0 µM) it was 75.6% (active). Besides, the growth inhibition in experiment [5] (setting [7]) was -65%; in experiment [5] (setting [8]), -73%; in experiment [5] (at 50.0 µM), 59.1%; in experiment [6] (setting [7]), -141%; in experiment [6] (setting [8]), -111%; in experiment [6] (at 50.0 µM), 80.5% (active).
